Measurements from PubChem BioAssay AID1159580 (chemical genetic matrix, 2015).
Values joined by “and” are separate entries in the source; they are usually repeats but may differ in a detail not shown here. Equal entries are not always repeated. About 2,000 (36%) of roughly 5,500 compounds were called active. Not shown: some 18% with an inconclusive outcome. Rule as the data show it: active = normalized growth mostly below about 0.91 (no sharp cut-off); inconclusive = no clear call, values can overlap the other calls; inactive = mostly above about 0.92. The list shows a part of the results.

Test: chemical genetic growth profiling, strain panel (AID 1159580);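 also: tested at 20 µM; growth read once vehicle control cultures reached saturation at 30 °C; 1 = growth at the plate median or of vehicle wells; lower values mean less growth of the strain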
Conditions: S. cerevisiae deletion strains, growth OD

Measured: normalized growth

C[C@]12CCC3C(CC[C@H]4CC(=O)CC[C@]34C)C1CCC2=O (some centres not stated)
0.743 (active) and 0.898 (inactive): locus YJL095W, strain BCK1, stronger effect = lower value
active: locus YAL021C, strain ccr4, stronger effect = lower value 0.737 | locus YBR009C, strain hhf1, stronger effect = lower value 0.79 | locus YBR021W, strain FUR4, stronger effect = lower value 0.781 | locus YCL011C, strain gbp2, stronger effect = lower value 0.86 | locus YDL035C, strain GPR1, stronger effect = lower value 0.787 | locus YDL192W, strain arf1, stronger effect = lower value 0.866 | locus YDR137W, strain rgp1, stronger effect = lower value 0.549 | locus YDR159W, strain sac3, stronger effect = lower value 0.799 | locus YDR162C, strain NBP2, stronger effect = lower value 0.408 | locus YDR195W, strain ref2 1.28 [resistant] | locus YDR318W, strain mcm21, stronger effect = lower value 0.895 | locus YDR388W, stronger effect = lower value 0.86 | locus YDR392W, strain spt3, stronger effect = lower value 0.495 | locus YDR502C, strain sam2, stronger effect = lower value 0.835 | locus YEL003W, strain gim4, stronger effect = lower value 0.774 | locus YER155C, strain BEM2 (second series), stronger effect = lower value 0.753 | locus YGL173C, strain kem1, stronger effect = lower value 0.821 | locus YGL240W, strain doc1, stronger effect = lower value 0.768 | locus YGR135W, strain pre9, stronger effect = lower value 0.856 | locus YGR252W, strain gcn5, stronger effect = lower value 0.692 | locus YHR142W, strain chs7, stronger effect = lower value 0.803 | locus YIL066C, strain RNR3, stronger effect = lower value 0.795 | locus YJL095W, strain BCK1 (second series), stronger effect = lower value 0.632 | locus YJL129C, strain trk1, stronger effect = lower value 0.851 | locus YJL164C, strain tpk1, stronger effect = lower value 0.847 | locus YJL166W, strain qcr8, stronger effect = lower value 0.815 | locus YJL187C, strain SWE1, stronger effect = lower value 0.923 | locus YKR001C, strain vps1, stronger effect = lower value 0.86 | locus YLL026W, stronger effect = lower value 0.928 | locus YLR027C, strain aat2, stronger effect = lower value 0.875 | locus YLR039C, strain RIC1, stronger effect = lower value 0.504 | locus YLR221C, strain rsa3, stronger effect = lower value 0.796 | locus YLR262C, strain YPT6 (second series), stronger effect = lower value 0.471 | locus YLR262C, strain YPT6, stronger effect = lower value 0.487 | locus YLR320W, strain mms22, stronger effect = lower value 0.595 | locus YLR342W, strain FKS1 (second series), stronger effect = lower value 0.718 | locus YLR418C, strain cdc73, stronger effect = lower value 0.701 | locus YML032C, strain rad52, stronger effect = lower value 0.82 | locus YML120C, strain ndi1, stronger effect = lower value 0.853 | locus YMR058W, strain fet3, stronger effect = lower value 0.872 | locus YMR205C, strain PFK2, stronger effect = lower value 0.726 | locus YMR223W, strain ubp8, stronger effect = lower value 0.864 | locus YNL071W, strain lat1, stronger effect = lower value 0.563 | locus YNL250W, strain rad50, stronger effect = lower value 0.894 | locus YNL271C, strain bni1, stronger effect = lower value 0.893 | locus YNL298W, strain CLA4, stronger effect = lower value 0.821 | locus YNL307C, strain MCK1, stronger effect = lower value 0.723 | locus YNR052C, strain pop2, stronger effect = lower value 0.648 | locus YOL006C, strain TOP1, stronger effect = lower value 0.529 | locus YOR001W, strain rrp6, stronger effect = lower value 0.833 | locus YOR106W, strain vam3, stronger effect = lower value 0.766 | locus YOR184W, strain ser1, stronger effect = lower value 0.658 | locus YOR270C, strain vph1, stronger effect = lower value 0.634 | locus YPL051W, strain arl3, stronger effect = lower value 0.865 | locus YPL078C, strain atp4, stronger effect = lower value 0.886 | locus YPR163C, strain tif3, stronger effect = lower value 0.884
inactive: locus YAL026C, strain drs2, stronger effect = lower value 0.949 | locus YAL030W, strain snc1, stronger effect = lower value 0.938 | locus YBL061C, strain skt5, stronger effect = lower value 0.987 | locus YBR023C, strain chs3, stronger effect = lower value 0.942 | locus YBR171W, strain sec66, stronger effect = lower value 1 | locus YBR229C, strain ROT2, stronger effect = lower value 0.964 | locus YBR231C, strain swc5, stronger effect = lower value 0.999 | locus YBR279W, strain paf1, stronger effect = lower value 0.983 | locus YCL016C, strain dcc1, stronger effect = lower value 0.94 | locus YCL029C, strain bik1, stronger effect = lower value 0.948 | locus YCL069W, strain vba3, stronger effect = lower value 0.979 | locus YCR088W, strain abp1, stronger effect = lower value 1.03 | locus YDL005C, strain med2, stronger effect = lower value 1.03 | locus YDL040C, strain nat1, stronger effect = lower value 1.03 | locus YDL074C, strain BRE1, stronger effect = lower value 0.795 | locus YDL101C, strain DUN1, stronger effect = lower value 0.978 | locus YDL185W, strain tfp1, stronger effect = lower value 0.932 | locus YDR001C, strain nth1, stronger effect = lower value 1.03 | locus YDR069C, strain doa4, stronger effect = lower value 0.942 | locus YDR101C, strain arx1, stronger effect = lower value 0.947 | locus YDR150W, strain NUM1, stronger effect = lower value 1.01 | locus YDR297W, strain sur2, stronger effect = lower value 0.939 | locus YDR334W, strain swr1, stronger effect = lower value 1.05 | locus YDR335W, strain msn5, stronger effect = lower value 0.932 | locus YEL037C, strain rad23, stronger effect = lower value 1.01 | locus YEL061C, strain CIN8 (second series), stronger effect = lower value 1.01 | locus YEL061C, strain CIN8, stronger effect = lower value 0.994 | locus YER015W, strain faa2, stronger effect = lower value 0.985 | locus YER016W, strain bim1, stronger effect = lower value 0.998 | locus YER110C, stronger effect = lower value 0.958 | locus YER111C, strain swi4, stronger effect = lower value 0.998 | locus YER155C, strain BEM2, stronger effect = lower value 1.04 | locus YER167W, strain BCK2, stronger effect = lower value 0.966 | locus YFR010W, strain ubp6, stronger effect = lower value 0.973 | locus YGL078C, strain dbp3, stronger effect = lower value 0.943 | locus YGL086W, strain mad1, stronger effect = lower value 0.971 | locus YGL167C, strain pmr1, stronger effect = lower value 1.02 | locus YGL227W, strain vid30, stronger effect = lower value 1.08 | locus YGL248W, strain PDE1, stronger effect = lower value 0.912 | locus YGL253W, strain hxk2, stronger effect = lower value 0.92 | locus YHR013C, strain ard1, stronger effect = lower value 0.978 | locus YHR027C, strain rpn1, stronger effect = lower value 0.985 | locus YHR030C, strain SLT2, stronger effect = lower value 0.974 and 0.898 | locus YHR079C, strain IRE1 (second series), stronger effect = lower value 0.991 | locus YHR079C, strain IRE1, stronger effect = lower value 0.901 | locus YHR094C, strain hxt1, stronger effect = lower value 0.997 | locus YHR129C, strain ARP1, stronger effect = lower value 0.96 | locus YHR200W, strain rpn10, stronger effect = lower value 0.928 | locus YIL073C, strain SPO22, stronger effect = lower value 0.782 | locus YIL125W, strain kgd1, stronger effect = lower value 0.989 | locus YIR030C, strain dcg1, stronger effect = lower value 0.976 | locus YJL092W, strain hpr5, stronger effect = lower value 0.978 | locus YJL115W, strain asf1, stronger effect = lower value 1.01 | locus YJL134W, strain LCB3, stronger effect = lower value 1.01 | locus YJL154C, strain vps35, stronger effect = lower value 1.03 | locus YJL168C, strain set2, stronger effect = lower value 1 | locus YJL187C, strain SWE1 (second series), stronger effect = lower value 0.92 | locus YJR043C, strain POL32, stronger effect = lower value 0.883 | locus YJR066W, strain TOR1, stronger effect = lower value 0.881 | locus YKL009W, strain mrt4, stronger effect = lower value 0.906 | locus YKL068W, stronger effect = lower value 0.989 | locus YKL085W, strain MDH1 (second series), stronger effect = lower value 0.97 | locus YKL085W, strain MDH1, stronger effect = lower value 0.97 | locus YKL160W, strain elf1, stronger effect = lower value 0.95 | locus YKL190W, strain CNB1, stronger effect = lower value 0.98 | locus YKR026C, strain gcn3, stronger effect = lower value 1.02 | locus YKR091W, strain srl3, stronger effect = lower value 1.03 | locus YLL001W, strain dnm1, stronger effect = lower value 0.942 | locus YLL041C, strain sdh2, stronger effect = lower value 1.01 | locus YLR058C, strain SHM2, stronger effect = lower value 0.958 | locus YLR102C, strain apc9, stronger effect = lower value 0.992 | locus YLR113W, strain HOG1, stronger effect = lower value 0.923 | locus YLR258W, strain gsy2, stronger effect = lower value 0.92 | locus YLR268W, strain sec22, stronger effect = lower value 0.927 | locus YLR330W, strain CHS5, stronger effect = lower value 0.95 | locus YLR342W, strain FKS1, stronger effect = lower value 0.912 | locus YLR357W, strain rsc2, stronger effect = lower value 1.08 | locus YLR370C, strain arc18, stronger effect = lower value 0.972 | locus YLR371W, strain rom2, stronger effect = lower value 0.956 | locus YLR384C, strain iki3, stronger effect = lower value 1.04 | locus YML016C, strain PPZ1, stronger effect = lower value 0.988 | locus YML124C, strain tub3, stronger effect = lower value 0.996 | locus YMR078C, strain ctf18, stronger effect = lower value 0.966 | locus YMR125W, strain sto1, stronger effect = lower value 1.02 | locus YMR129W, stronger effect = lower value 0.929 | locus YMR231W, strain pep5, stronger effect = lower value 0.99 | locus YMR307W, strain GAS1, stronger effect = lower value 0.771 | locus YNL067W, strain RPL9B, stronger effect = lower value 0.985 | locus YNL183C, strain NPR1, stronger effect = lower value 0.876 | locus YNL209W, strain ssb2, stronger effect = lower value 0.991 | locus YNL233W, strain BNI4, stronger effect = lower value 0.902 | locus YNL248C, strain rpa49, stronger effect = lower value 0.908 | locus YNL322C, strain KRE1 (second series), stronger effect = lower value 0.977 | locus YNL322C, strain KRE1, stronger effect = lower value 0.99 | locus YNR049C, strain mso1, stronger effect = lower value 1.02 | locus YOL012C, strain htz1 1.71 | locus YOL147C, strain pex11, stronger effect = lower value 0.975 | locus YOR061W, strain CKA2, stronger effect = lower value 0.923 | locus YOR069W, strain VPS5, stronger effect = lower value 1 | locus YOR070C, strain gyp1, stronger effect = lower value 0.946 | locus YOR080W, strain dia2, stronger effect = lower value 1.02 | locus YOR083W, strain WHI5, stronger effect = lower value 0.904 | locus YOR136W, strain idh2, stronger effect = lower value 0.994 | locus YOR144C, strain elg1, stronger effect = lower value 0.954 | locus YOR231W, strain MKK1, stronger effect = lower value 0.901 | locus YOR265W, strain rbl2, stronger effect = lower value 0.997 | locus YOR290C, strain snf2, stronger effect = lower value 0.932 | locus YOR316C, strain cot1, stronger effect = lower value 0.981 | locus YPL106C, strain sse1, stronger effect = lower value 1.14 | locus YPL240C, strain hsp82, stronger effect = lower value 0.936 | locus YPL256C, strain CLN2, stronger effect = lower value 0.887 | locus YPR119W, strain clb2, stronger effect = lower value 1.01 | locus YPR141C, strain kar3, stronger effect = lower value 1 | locus YPR167C, strain met16, stronger effect = lower value 0.921 | strain wtn01, stronger effect = lower value 0.944
